High-throughput results: PubChem BioAssay, National Center for Advancing Translational Sciences (NCATS)
DT40 TDP1 CPT = qHTS for Inhibitors of human tyrosyl-DNA phosphodiesterase 1 (TDP1): qHTS in cells in presence of CPT; chicken DT40 Tdp1-/-;hTDP1 cells + 20 nM CPT, ATP luminescence, 48 h; Potency, µM (doses to about 46.2 µM), inactives show at the top dose activity change, negative = growth inhibition, most hits filed as inhibitors; actives 12% (n = 420,000); AID 686979, 2013; further: potency means the concentration at half of the fitted maximal effect; nearly all actives have a fitted effect of over 55% in size
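Chicken DT40 Tdp1-/- cells complemented with human TDP1, 400 cells/well, exposed to compounds plus 20 nM camptothecin for at least 48 h at 37 C; viability read as ATP content by CellTiter-Glo luminescence.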
IL1B secr inh = qHTS for Inhibitors of Inflammasome Signaling: IL-1-beta AlphaLISA Primary Screen; THP-1 LPS/ATP IL-1B secretion, AlphaLISA, 16 h; hits give low values; activity change, % at 57.5 µM; actives 4.7% (n = 360,000); in the data active means activity change below about -50%; inconclusive means mostly about -30% to -49%
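Secreted IL-1B measured by AlphaLISA bead assay after 16 h compound exposure of THP-1 cells; compounds (final up to 57.5 uM) added 1 h before LPS (250 ng/mL) and ATP (1.25 mM) stimulation; lower signal means less secretion.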
DT40 TDP1 no CPT = qHTS for Inhibitors of human tyrosyl-DNA phosphodiesterase 1 (TDP1): qHTS in cells in absence of CPT. DT40 Tdp1-/- hTDP1 cells, no CPT, ATP luminescence, 48 h. Potency, µM (doses to about 46.2 µM), for inactives: top-dose activity change, negative = growth inhibition, usual class: inhibitors. actives 15% (n = 420,000); further: potency means the concentration at half of the fitted maximal effect; nearly all actives have a fitted effect of over 55% in size
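Chicken DT40 Tdp1-/- cells stably complemented with human TDP1 were seeded at 400 cells/well with DMSO in place of 20 nM camptothecin. After compound pinning, cells grew at least 48 hr at 37 °C; viability read by CellTiter-Glo luminescence.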
ELG1 repair inh = qHTS screen for small molecules that inhibit ELG1-dependent DNA repair in human embryonic kidney (HEK293T) cells expressing luciferase-tagged ELG1 | Potency, µM (series often up to 46.1 µM), inactives show at the highest dose activity change, negative = inhibition, most hits filed as inhibitors | actives 2.3% (n = 330,000) | HEK293T ELG1-luciferase reporter, luminescence, 16 h; DNA damage induced by 5-fluorouridine; further: potency means the concentration at half of the fitted maximal effect; nearly all actives have a fitted effect of over 55% in size
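5-Fluorouridine DNA damage + compound/DMSO, 2,000 cells/well, 16 h, 37 °C/5% CO2. ONE-Glo, 30 min RT, luminescence. Readout = decrease in reporter signal.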
HT1080-NT tox = qHTS for induction of synthetic lethality in tumor cells producing 2HG: qHTS for the HT-1080-NT fibrosarcoma cell line; actives 1.6% (n = 360,000); AID 686970, 2013; Potency, µM (titrated, usually from 46.1 µM), for the others: top-dose activity, negative = less viability, actives largely listed as cytotoxic; HT-1080-NT fibrosarcoma viability, CellTiter-Glo ATP luminescence, 48 h;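 further: NT is the 2HG producing partner of a matched IDH1 knockdown line; potency means the concentration at half of the fitted maximal effect; 0% = DMSO-treated cells and -100% = media-only wells without cells; nearly all actives have a fitted effect of over 55% in size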
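Read-out is CellTiter-Glo luminescence after 10 minutes at room temperature, following 48 hours' compound treatment of HT-1080-NT cells (750 cells/well, RPMI, 5% FBS, 37 degrees C).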
HT1080 IDH1KD tx = qHTS for induction of synthetic lethality in tumor cells producing 2HG: qHTS for the HT-1080-IDH1KD cell line. HT-1080 IDH1 knockdown viability, ATP luminescence, 48 h. Potency, µM (titrated, usually from 46.1 µM), inactives show at the highest dose activity, negative = toxicity, most hits filed as cytotoxic. actives 2% (n = 360,000). AID 686971, 2013;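 further: potency means the concentration at half of the fitted maximal effect; 0% = DMSO wells and -100% = cell-free medium wells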
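Assay cells: HT-1080 with IDH1 knockdown, 750 per well, RPMI/5% FBS. Exposure: 48 h at 37 °C following 2 h pre-incubation. Read: CellTiter-Glo luminescence; fitted concentration-response, curve class assigned.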
Active calls of the source: *; [ ] = remark or other dose. In the library only some 19% were active in any assay of this set; here they are far more common. Unless noted, the call rests on the fitted dose curve; in most records, active means well fitted curve in the direction sought with a large enough effect; inconclusive means small, poorly fitted or top-dose-only effect, or another doubt; inactive means no such curve, though single readings can be large; an effect the other way counts as inactive or inconclusive. Unless noted, on the % scale 0 is the no-effect control and ±100 the full control effect.

Screening COc1ccc(CN2C(=O)Cc3c2nc(N)c2c(N)nc(N4CCCCC4)c(C#N)c32)cc1 returned ELG1 repair inh -13%.
`COCCNc1nc2c(S(=O)(=O)c3ccccc3)nnn2c2ccc(Cl)cc12` gave DT40 TDP1 CPT -23% and DT40 TDP1 no CPT inconclusive.
`CC1(C(=O)NS(=O)(=O)c2cccc(Cl)c2)CCN1C(=O)C1(c2ccc(Cl)cc2)CC1` (configuration not stated) gave DT40 TDP1 CPT inconclusive, IL1B secr inh 35, DT40 TDP1 no CPT -11%, HT1080-NT tox -3% and HT1080 IDH1KD tx 5%.
Screening O=C(COC(=O)c1cccc(NS(=O)(=O)c2ccc(F)c(F)c2)c1)NC(=O)NC1CCCCC1 returned DT40 TDP1 CPT inconclusive, IL1B secr inh -20, DT40 TDP1 no CPT 16µM*, ELG1 repair inh -7%, HT1080-NT tox inconclusive and HT1080 IDH1KD tx inconclusive.
O=C(CNS(=O)(=O)c1c(F)cc(F)cc1Br)OCC(=O)N1CCCC1=O was read as DT40 TDP1 CPT -3%, IL1B secr inh -2, DT40 TDP1 no CPT -9%, ELG1 repair inh inconclusive, HT1080-NT tox -5% and HT1080 IDH1KD tx 0%.
Screening CC(C)[C@H](NC(=O)OC(C)(C)C)c1cc(C(=O)NC2CC2)c(N)s1 returned DT40 TDP1 CPT -19%, IL1B secr inh -1, DT40 TDP1 no CPT 4%, HT1080-NT tox -2% and HT1080 IDH1KD tx 0%.
For O=C(Cn1c(NCCO)nc2ccccc21)Nc1cccc(S(=O)(=O)N2CCCC2)c1 the results were DT40 TDP1 CPT inconclusive, IL1B secr inh 22, DT40 TDP1 no CPT 10µM*, ELG1 repair inh inconclusive, HT1080-NT tox -8% and HT1080 IDH1KD tx -1%.
For O=S(=O)(c1cccc(C(F)(F)F)c1)N1CCN(c2nc(-c3ccccc3)nc3ccccc23)CC1 the results were DT40 TDP1 CPT -17% and DT40 TDP1 no CPT -9%.
For CC(Sc1nn(-c2ccc(F)cc2)c(=S)s1)C(=O)c1c(N)n(C)c(=O)n(C)c1=O (configuration not stated) the results were DT40 TDP1 CPT inconclusive, IL1B secr inh -6, DT40 TDP1 no CPT 13µM*, ELG1 repair inh 3%, HT1080-NT tox -18% and HT1080 IDH1KD tx -17%.
For Cc1ccccc1OCCCCn1cnc2ccccc21 the results were DT40 TDP1 CPT 12µM*, IL1B secr inh -19, DT40 TDP1 no CPT 13µM*, ELG1 repair inh inconclusive, HT1080-NT tox -8% and HT1080 IDH1KD tx inconclusive.
`COc1ccc(C(=O)C2CCCN(C(=O)c3ccc4cc[nH]c4c3)C2)c(C)c1` (configuration not stated) gave DT40 TDP1 CPT 16µM*, IL1B secr inh 18, DT40 TDP1 no CPT inconclusive, ELG1 repair inh inconclusive, HT1080-NT tox -1% and HT1080 IDH1KD tx -5%.
For CC(C(=O)N1CCc2ccccc21)N1CCN(S(=O)(=O)c2cccc(C(F)(F)F)c2)CC1 (configuration not stated) the results were DT40 TDP1 CPT inconclusive, IL1B secr inh -6, DT40 TDP1 no CPT 13µM*, ELG1 repair inh -4%, HT1080-NT tox -27% and HT1080 IDH1KD tx -17%.
`O=C(Nc1nnc(S(=O)(=O)N2CCCCCC2)s1)c1ccccc1Cl` gave DT40 TDP1 CPT inconclusive, IL1B secr inh 4, DT40 TDP1 no CPT -27%, ELG1 repair inh 0%, HT1080-NT tox 6% and HT1080 IDH1KD tx 0%.
`Cc1cc(C(=O)Nc2cc(C(F)(F)F)ccc2N2CCOCC2)no1` gave DT40 TDP1 CPT -7%, IL1B secr inh 0, DT40 TDP1 no CPT -17%, ELG1 repair inh inconclusive, HT1080-NT tox -2% and HT1080 IDH1KD tx -5%.
For COc1ccc2c(CNCc3cccs3)c(C(=O)O)n(Cc3ccc(F)cc3)c2c1 the results were DT40 TDP1 CPT 18µM* and DT40 TDP1 no CPT 9.2µM*.
COc1ccc(-c2oc(=O)c3cc(OC)c(OC)cc3c2-c2ccc3c(c2)OCO3)cc1 was read as DT40 TDP1 CPT 16µM*, IL1B secr inh -11, DT40 TDP1 no CPT 18µM*, ELG1 repair inh inconclusive, HT1080-NT tox -3% and HT1080 IDH1KD tx -6%.
For COCc1cc(=O)n2[nH]c(-c3cccs3)cc2n1 the results were DT40 TDP1 CPT -18%, IL1B secr inh 43, DT40 TDP1 no CPT -22%, ELG1 repair inh inconclusive, HT1080-NT tox 17% and HT1080 IDH1KD tx 2%.
C=C(C(=O)O)[C@@H]1CC[C@@]2(C)CCC[C@](C)(O)[C@@H]2C1 was read as DT40 TDP1 CPT -5%[9.04 µM] and DT40 TDP1 no CPT -6%[9.04 µM].
For COc1ccc(S(=O)(=O)N2CCCCCC2)cc1C(=O)N(C)CC(=O)Nc1ccc(Cl)c(Cl)c1 the results were DT40 TDP1 CPT inconclusive, IL1B secr inh -59*, DT40 TDP1 no CPT inconclusive, ELG1 repair inh -24%, HT1080-NT tox -29% and HT1080 IDH1KD tx -21%.
For COC(=O)[C@H]1[C@H]2C[C@@H]3c4[nH]c5cc(OC)ccc5c4CCN3C[C@H]2C[C@@H](OC(=O)COc2ccc(OC)cc2)[C@@H]1OC the results were DT40 TDP1 CPT -4% and DT40 TDP1 no CPT -21%.
`CN(Cc1ccccc1)C(=O)CSc1nc2c(c(C(F)(F)F)n1)CCc1ccccc1-2` gave DT40 TDP1 CPT 29µM*, IL1B secr inh inconclusive, DT40 TDP1 no CPT inconclusive, HT1080-NT tox 0% and HT1080 IDH1KD tx 1%.
O=C(c1sccc1-c1ccccc1)N1CCN(S(=O)(=O)c2ccccc2F)CC1 was read as DT40 TDP1 CPT 15µM*, IL1B secr inh 5, DT40 TDP1 no CPT inconclusive, ELG1 repair inh -13%, HT1080-NT tox 0% and HT1080 IDH1KD tx -1%.
